This passage reports composite z-score and z-score results from PubChem BioAssay.

The source made the active and inactive calls.

For assay [1], the system named is Plasmodium falciparum Sir2 (PF13_0152, Sir2A). Nature of the assay: pfSir2 binders on small-molecule microarrays, primary screen, biochemical, small-molecule microarray, 635 nm fluorescence (AID 1098).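 Further: score merges spot fluorescence intensity with its signal-to-noise ratio.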 The settings on record: small-molecule microarray binding, fluorescence 635 nm; higher = more signal.
The nature of assay [2]: small-molecule microarray binders of probe aDKK1, primary screen, biochemical, biotinylated probe, 635/667 nm fluorescence (AID 1099).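 Further: score merges 667nm spot fluorescence with signal to noise across triplicate slides.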 Conditions: higher = more signal.
Assay [3] can be described thus: small-molecule microarray binders of probe aCHRDL2, primary screen, biochemical, biotinylated probe, 635/667 nm fluorescence (AID 1100). Conditions: higher = more signal.
Assay [4] is described as follows: splicing luciferase reporter signal modulators, primary screen, spliceosome inhibition project, cell-based, HEK293, splice +/- reporter (AID 1101).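 Further: HEK293 cells carrying a splicing-competent luciferase reporter gene; test concentration not given here.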 Conditions: luminescence, 24 h, higher = more signal, called active from +8 up or from −8 down.
Assay [5] addresses Fibroblast growth factor 10 (Homo sapiens) (UniProt O15520). Nature of the assay: FGF10 binders on small-molecule microarrays, primary screen, biochemical, small-molecule microarray, 635 nm fluorescence (AID 1102). Conditions: FGF10 binding, fluorescence 635 nm, higher = more signal.
Assay [6] relates to glycogen synthase kinase-3 (GSK3A per assay name; protocol says GSK3B). The assay is described as follows: GSK3 binders on small-molecule microarrays, primary screen, biochemical, small-molecule microarray, 635 nm fluorescence, GSK3A (AID 1103). Further: the record names both GSK3A and GSK3B. Conditions: small-molecule microarray binding, fluorescence 635 nm; higher = more signal.
In assay [7] the target is Epidermal growth factor receptor (Homo sapiens) (UniProt P00533). Nature of the assay: EGFR binders on small-molecule microarrays, primary screen, biochemical, small-molecule microarray, 635 nm fluorescence (AID 1104).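 Further: score merges 667 nm emission intensity with spot signal to noise over triplicate slides.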 Conditions: EGFR binding, higher = more signal.
Chain of Epidermal growth factor receptor (Homo sapiens) (P00533 whole entry, looked up): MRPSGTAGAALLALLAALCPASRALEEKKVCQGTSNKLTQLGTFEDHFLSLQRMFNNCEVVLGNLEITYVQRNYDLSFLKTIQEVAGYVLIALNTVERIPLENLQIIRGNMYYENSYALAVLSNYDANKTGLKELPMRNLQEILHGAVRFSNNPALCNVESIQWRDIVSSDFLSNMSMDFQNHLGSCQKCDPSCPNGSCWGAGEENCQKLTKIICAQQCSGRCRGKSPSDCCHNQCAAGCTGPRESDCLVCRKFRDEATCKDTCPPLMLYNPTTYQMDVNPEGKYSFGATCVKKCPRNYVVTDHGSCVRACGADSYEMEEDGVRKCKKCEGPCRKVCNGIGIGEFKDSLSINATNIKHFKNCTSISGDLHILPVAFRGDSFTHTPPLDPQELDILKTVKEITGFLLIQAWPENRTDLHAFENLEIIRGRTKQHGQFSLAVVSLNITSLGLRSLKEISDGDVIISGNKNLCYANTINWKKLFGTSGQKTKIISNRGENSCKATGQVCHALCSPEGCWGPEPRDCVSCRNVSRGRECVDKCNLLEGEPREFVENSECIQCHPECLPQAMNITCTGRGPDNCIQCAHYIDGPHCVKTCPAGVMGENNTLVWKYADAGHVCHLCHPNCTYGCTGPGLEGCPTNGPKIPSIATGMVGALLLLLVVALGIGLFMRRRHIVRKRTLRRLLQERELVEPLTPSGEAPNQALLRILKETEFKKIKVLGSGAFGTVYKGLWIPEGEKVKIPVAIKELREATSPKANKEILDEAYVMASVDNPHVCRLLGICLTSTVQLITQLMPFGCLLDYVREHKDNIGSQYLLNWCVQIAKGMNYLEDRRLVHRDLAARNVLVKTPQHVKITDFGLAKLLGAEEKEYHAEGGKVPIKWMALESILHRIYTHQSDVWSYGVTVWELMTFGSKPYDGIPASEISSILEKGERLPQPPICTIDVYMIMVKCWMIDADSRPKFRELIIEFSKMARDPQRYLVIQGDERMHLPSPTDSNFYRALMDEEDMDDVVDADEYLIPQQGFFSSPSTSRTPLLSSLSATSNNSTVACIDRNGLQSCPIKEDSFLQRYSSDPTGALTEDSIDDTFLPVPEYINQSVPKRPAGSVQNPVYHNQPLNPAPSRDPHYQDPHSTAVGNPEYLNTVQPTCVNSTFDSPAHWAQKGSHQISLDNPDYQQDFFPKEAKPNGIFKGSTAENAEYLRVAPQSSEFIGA
For assay [8], the target named is Follistatin-related protein 3 (Homo sapiens) (UniProt O95633). Nature of the assay: FSTL3 binders on small-molecule microarrays, primary screen, biochemical, small-molecule microarray, 635 nm fluorescence (AID 1105).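 Further: score merges emission near 667 nm and signal to noise per printed spot across three slides.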 The settings on record: FSTL3 binding, higher = more signal.
Chain of Follistatin-related protein 3 (Homo sapiens) (O95633 whole entry, looked up): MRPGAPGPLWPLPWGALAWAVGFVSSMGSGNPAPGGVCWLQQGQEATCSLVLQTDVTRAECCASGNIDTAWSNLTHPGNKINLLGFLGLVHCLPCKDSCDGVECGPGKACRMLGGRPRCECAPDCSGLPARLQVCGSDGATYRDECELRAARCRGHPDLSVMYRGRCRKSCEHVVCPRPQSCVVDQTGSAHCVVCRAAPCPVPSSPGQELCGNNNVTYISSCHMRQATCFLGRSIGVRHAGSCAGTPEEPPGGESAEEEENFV
Assay [9] deals with Dickkopf-related protein 1 (Homo sapiens) (UniProt O94907). The assay is described as follows: DKK1 binders on small-molecule microarrays, primary screen, biochemical, small-molecule microarray, 635 nm fluorescence scan (AID 1106).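 Further: score merges emission near 667 nm with signal to noise over three replicate slides.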 Conditions: DKK1 binding, higher = more signal.
Chain of Dickkopf-related protein 1 (Homo sapiens) (O94907 whole entry, looked up): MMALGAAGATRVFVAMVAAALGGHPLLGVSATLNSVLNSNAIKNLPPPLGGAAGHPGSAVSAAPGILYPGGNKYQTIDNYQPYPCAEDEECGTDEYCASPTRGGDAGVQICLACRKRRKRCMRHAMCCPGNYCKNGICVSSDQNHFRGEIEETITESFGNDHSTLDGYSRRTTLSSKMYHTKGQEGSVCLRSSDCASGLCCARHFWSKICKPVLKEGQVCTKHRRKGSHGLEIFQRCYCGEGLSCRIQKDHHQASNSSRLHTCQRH
Assay [10] deals with Inhibin beta A chain (activin A). The assay is described as follows: INHBA (activin A) binders on microarrays, primary screen, biochemical, small-molecule microarray, 635 nm fluorescence scan (AID 1107).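 Further: mouse activin A protein probed at 4.33 µg/mL on printed slides; score merges bound-protein fluorescence near 667 nm with spot signal-to-noise.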 The settings on record: small-molecule microarray binding, higher = more signal.
Assay [11] concerns Human papillomavirus type 1a protein E7 (residues 44-93). Nature of the assay: HPV1a E7 fragment binders on microarrays, primary screen, biochemical, small-molecule microarray, residues 44-93, 635 nm fluorescence (AID 1108).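 Further: E7 fragment applied at 1 µg/mL in TBST for 1 h at 4 C; score combines spot fluorescence with its signal to noise ratio.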 The settings on record: small-molecule microarray binding, fluorescence 635 nm; higher = more signal.
A short description of assay [12]: modulators of HCV replicon luciferase signal, primary screen, HCV replication inhibitor project, Huh7 cells, luciferase reporter (AID 1109).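 Further: huh7 hepatoma cells harbouring a luciferase neomycin HCV replicon reporter; luciferase luminescence as measure of HCV replicon replication; test concentration not given here.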 The settings on record: 48 h, higher = more signal. For orientation: In antiviral work, replicon cells carry a viral genome segment that copies itself.
The target of assay [13] is Left-right determination factor 2 (Homo sapiens) (UniProt O00292). Nature of the assay: LEFTY2 binders on small-molecule microarrays, primary screen, biochemical, small-molecule microarray, 635 nm fluorescence scan (AID 1110). Conditions: LEFTY2 binding, higher = more signal.
Chain of Left-right determination factor 2 (Homo sapiens) (O00292 whole entry, looked up): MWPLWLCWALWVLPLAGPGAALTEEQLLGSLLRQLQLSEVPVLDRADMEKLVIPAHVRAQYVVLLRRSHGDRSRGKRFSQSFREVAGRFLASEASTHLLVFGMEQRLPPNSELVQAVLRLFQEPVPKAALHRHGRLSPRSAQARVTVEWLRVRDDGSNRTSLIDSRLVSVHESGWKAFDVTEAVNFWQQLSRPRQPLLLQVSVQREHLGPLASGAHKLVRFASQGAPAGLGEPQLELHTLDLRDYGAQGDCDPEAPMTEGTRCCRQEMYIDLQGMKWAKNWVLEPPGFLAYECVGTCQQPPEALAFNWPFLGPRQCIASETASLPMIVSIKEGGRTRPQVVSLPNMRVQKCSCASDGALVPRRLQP
For assay [14], the target named is Calmodulin-1 (Homo sapiens) (UniProt P0DP23). The assay is described as follows: CALM1 binders on microarrays, EGTA buffer, profiling panel, biochemical, small-molecule microarray, Cy5-labelled CALM1 (AID 1111).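 Further: labelled calmodulin applied in Tris saline Tween buffer holding calcium plus EGTA and DTT.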 The settings on record: Cy5-CALM1 binding fluorescence, higher = more signal.
For assay [15] the target is unchanged. Nature of the assay: calcium-bound CALM1 binders on microarrays, profiling panel, artefact control for SMM control-protein annotation, biochemical, small-molecule microarray, Cy5-labelled CALM1, plus calcium (AID 1112).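 Further: score merges spot fluorescence with signal to noise from triplicate slides.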 Conditions: Cy5-CALM1 binding fluorescence, higher = more signal.
Assay [16] is described as follows: small-molecule microarray binders of probe aWnt5a, primary screen, biochemical, biotinylated probe, 635/667 nm fluorescence (AID 1113).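 Further: score merges 667 nm fluorescence intensity with signal-to-noise per printed feature.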 Conditions: higher = more signal.
Assay [17] is described as follows: small-molecule microarray binders of probe aShh, primary screen, biochemical, biotinylated probe, 635/667 nm fluorescence (AID 1114).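 Further: probe is biotin-labelled aShh protein from a stem cell growth factor screen; measures binding of labelled protein to compounds printed on the slide; score merges feature fluorescence at 667 nm with signal-to-noise.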 Conditions: higher = more signal.
A short description of assay [18]: small-molecule microarray binders of probe aNog, primary screen, biochemical, biotinylated probe, 635/667 nm fluorescence (AID 1115).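 Further: probe is biotinylated aNog protein used at 0.15 µg/mL for 1 h at 4 C; z-score combines 667 nm fluorescence of each spot with its signal to noise.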 The settings on record: higher = more signal.
Assay [19] deals with Torsin-1A-interacting protein 1 (Homo sapiens) (UniProt Q5JTV8). Nature of the assay: LAP1 binders from COS7 cell lysate, primary screen, small-molecule microarray, 635/667 nm fluorescence (AID 1116). Conditions: COS7-hLAP1 lysate binding, 635 nm fluorescence, higher = more signal.
Chain of Torsin-1A-interacting protein 1 (Homo sapiens) (Q5JTV8 whole entry, looked up): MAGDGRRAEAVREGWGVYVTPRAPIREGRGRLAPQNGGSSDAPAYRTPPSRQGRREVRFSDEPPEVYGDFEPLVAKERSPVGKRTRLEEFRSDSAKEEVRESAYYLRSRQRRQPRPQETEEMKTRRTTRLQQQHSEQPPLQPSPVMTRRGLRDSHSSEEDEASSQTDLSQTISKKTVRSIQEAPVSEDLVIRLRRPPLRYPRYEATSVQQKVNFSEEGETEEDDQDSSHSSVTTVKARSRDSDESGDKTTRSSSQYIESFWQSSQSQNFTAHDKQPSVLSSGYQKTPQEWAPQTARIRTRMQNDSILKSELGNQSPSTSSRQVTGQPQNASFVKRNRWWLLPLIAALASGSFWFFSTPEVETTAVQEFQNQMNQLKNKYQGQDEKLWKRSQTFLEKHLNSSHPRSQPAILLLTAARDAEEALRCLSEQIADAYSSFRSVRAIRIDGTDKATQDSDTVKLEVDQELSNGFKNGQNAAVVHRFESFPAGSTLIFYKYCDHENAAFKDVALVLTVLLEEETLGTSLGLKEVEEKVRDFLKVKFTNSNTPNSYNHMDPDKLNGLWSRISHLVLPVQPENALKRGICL
Assay [20] has as its target Alpha-bungarotoxin (Bungarus multicinctus) (UniProt P60615). The assay is described as follows: alpha-bungarotoxin binders on microarray, profiling panel, artefact control for SMM control protein annotation, biochemical, small-molecule microarray, Alexa647 label, 635/667 nm fluorescence (AID 1117). The settings on record: alpha-BTX-A647 binding fluorescence, higher = more signal.

Chain of Fibroblast growth factor 10 (Homo sapiens) (O15520 whole entry, looked up): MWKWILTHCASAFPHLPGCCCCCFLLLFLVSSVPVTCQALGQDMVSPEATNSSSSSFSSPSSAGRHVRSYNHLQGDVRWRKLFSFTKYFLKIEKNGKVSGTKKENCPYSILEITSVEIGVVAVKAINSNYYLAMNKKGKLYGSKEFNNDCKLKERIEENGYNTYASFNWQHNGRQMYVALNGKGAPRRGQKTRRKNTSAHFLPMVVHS
Chain of Alpha-bungarotoxin (Bungarus multicinctus) (P60615 whole entry, looked up): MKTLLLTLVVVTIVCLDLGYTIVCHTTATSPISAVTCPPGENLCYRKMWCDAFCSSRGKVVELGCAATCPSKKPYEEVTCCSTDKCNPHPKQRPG

Take `C=CC[C@]1(C(=O)N2CCOCC2)N=C(c2ccc(OCCCO)cc2)O[C@H]1c1ccccc1`: the composite z-score is 1.44 in assay [1]; 0.573 in assay [2]; 1.01 in assay [3]; 0.182 in assay [5]; 1.28 in assay [6]; -0.201 in [7]. Besides, the composite z-score in [8] was -0.524; in assay [9] it was 0.142; in [10], 0.862; in [11], 1.18; in [13] it was -0.42; in assay [14], 0.732. Besides, the composite z-score in [15] was 1.14; in assay [16], -0.0512; in assay [17] it was 0.218; in [18] it was 1.53; in assay [19], 2.09; in [20] it was 2.05. Also, the results for the z-score in [4] and in assay [12] were -0.0214 (inactive) and -0.716, respectively.
Regarding `COC(=O)[C@@]1(Cc2ccc(OC)cc2)[C@H]2c3cc(C(=O)N4CCCC4)n(CCc4c[nH]c5cc(F)ccc45)c3C[C@H]2CN1C(=O)c1ccccc1`, the composite z-score amounted to 1.31 in assay [1]; 0.185 in assay [2]; 1.19 in assay [3]; 0.875 in assay [5]; 1.09 in [6]; 0.0022 in [7]. For the same compound, the composite z-score in assay [8] is 0.988; in [9] it was -0.0303; in [10] it was 0.831; in assay [11], 0.991; in assay [13], 0.259; in assay [14] it was 2.73. Moreover, the composite z-score was 1.07 in assay [15]; 0.168 in assay [16]; 0.265 in [17]; 2.06 in assay [18]; 2.94 in assay [19]; 1.42 in assay [20]. Besides, the z-score is -0.332 (inactive) in assay [4] and -1.89 in assay [12].
`CC(C)N1C(=O)c2ccccc2[C@@H](C(=O)NCCCN(C)C)[C@@H]1c1ccc(CO)cc1`: the composite z-score in [1] is 1.31; in assay [2], 0.744; in assay [3], 1.01; in assay [5], 0.0328; in assay [6], -0.367; in [7], -0.568. In addition, the composite z-score in assay [8] was -0.85; in assay [9], -1.25; in assay [10], 0.557; in assay [11] it was -1; in assay [13], -0.89; in assay [14], 0.341. The composite z-score is 0.0647 in assay [15]; 0.026 in [16]; -0.367 in assay [17]; 0.707 in [18]; 0.64 in [19]; 0.684 in assay [20]. For the same compound, the figures for the z-score in [4] and in assay [12] were -0.472 (inactive) and 0.19, respectively.
Turning to `COC(=O)[C@@]1(Cc2ccc(OC)cc2)[C@H]2c3cc(C(=O)N4CCCC4)n(Cc4ccccn4)c3C[C@H]2CN1C(=O)c1ccccc1`, the composite z-score in assay [1] was 0.987; in assay [2], 1.33; in assay [3] it was 1.3; in assay [5], 0.928; in assay [6], 1.2; in [7], -0.0442. The composite z-score in assay [8] is 0.182; in [9] it was -0.899; in [10], 0.673; in assay [11], 1.48; in [13], -0.662; in [14], 1.42. The composite z-score in assay [15] was 0.816; in [16], 0.202; in assay [17], -0.0069; in [18] it was 2.04; in assay [19], 1.07; in assay [20] it was 0.65. Besides, the z-score in assay [4] is -3.17 (inactive); in assay [12], -1.52.
With `CCOc1cc(C(O)C2C=CC3C(=O)N(c4ccccc4)C(=O)C3N2Nc2ccc([N+](=O)[O-])cc2)ccc1O` (stereo not given), the composite z-score in [1] was 1.33; in assay [2], -0.0703; in assay [3], -0.129; in [5], 0.575; in assay [6], 0.757; in assay [7], 0.317. Also, the composite z-score is 0.429 in assay [8]; 0.0577 in [9]; 0.199 in assay [10]; 0.532 in assay [11]; 0.173 in assay [13]; -0.085 in [14]. The composite z-score in [15] is -0.255; in assay [16], -0.0165; in assay [17], -0.0849; in assay [18] it was -0.489; in [19], 0.0762; in assay [20], 0.0502. Further, the z-score in assay [4] was -0.214 (inactive); in assay [12] it was -0.31.
